Screening data (PubChem BioAssay)
Hits are enriched below; roughly 19% of the tested compounds scored in any of these assays.
Gal4-VP16 FLuc: inhibits Gal4-VP16 luciferase reporter, ROR gamma counter-screen; Drosophila S2 Gal4-VP16 UAS-luciferase, luminescence, 20 h; Potency, µM (series often up to 53.6 µM), hits mostly inhibitors; actives 3.5% (n = 310,000);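 note: Gal4-VP16 expression switched on by copper sulfate through the metallothionein promoter; nearly all actives have a fitted effect of over 50% in size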
TDP1 block: blocks human tyrosyl-DNA phosphodiesterase 1. recombinant TDP1, AlphaScreen DNA substrate cleavage. Potency, µM (series often up to 130 µM), usual class: inhibitors. actives 0.28% (n = 350,000); note: nearly all actives have a fitted effect of over 40% in size
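Here, a 5' biotin and 3' phosphotyrosine-FITC DNA oligonucleotide reports Tdp1 activity: intact substrate bridges AlphaScreen beads, while cleavage leaves a 3' phosphate and drops signal. All incubations at room temperature.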
RORg inh: ROR gamma (mouse) transcription inhibition. P51450. Drosophila S2 Gal4-RORgamma UAS-luciferase reporter, 20 h. Potency, µM (top dose mostly 53.6 µM), usual class: inhibitors. actives 5.4% (n = 310,000); note: nearly all actives have a fitted effect of over 60% in size
Target sequence (P51450 whole entry, looked up, the tested form may be a part): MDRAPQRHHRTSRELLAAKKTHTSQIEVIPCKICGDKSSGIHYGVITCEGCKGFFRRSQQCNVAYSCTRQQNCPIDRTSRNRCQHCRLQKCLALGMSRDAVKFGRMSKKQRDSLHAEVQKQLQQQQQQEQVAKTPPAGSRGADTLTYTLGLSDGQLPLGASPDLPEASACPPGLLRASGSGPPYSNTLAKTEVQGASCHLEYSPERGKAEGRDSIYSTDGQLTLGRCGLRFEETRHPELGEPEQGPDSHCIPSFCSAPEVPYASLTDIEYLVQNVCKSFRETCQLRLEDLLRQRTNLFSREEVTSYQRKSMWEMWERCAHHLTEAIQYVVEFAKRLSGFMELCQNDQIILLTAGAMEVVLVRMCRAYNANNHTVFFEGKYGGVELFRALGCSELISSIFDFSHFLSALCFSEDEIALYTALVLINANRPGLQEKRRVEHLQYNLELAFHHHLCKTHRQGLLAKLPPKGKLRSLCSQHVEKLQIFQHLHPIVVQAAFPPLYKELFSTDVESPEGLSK
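A Gal4/UAS one-hybrid system in insect cells: metallothionein-promoter Gal4–ROR gamma fusion plus Photinus luciferase reporter. Copper sulfate 700 uM final, 20 hr ambient incubation, luminescent detection after 10 min with reagent.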
DT40 TDP1 no CPT: qHTS for Inhibitors of human tyrosyl-DNA phosphodiesterase 1 (TDP1): qHTS in cells in absence of CPT. actives 15% (n = 420,000). Potency, µM (doses to about 46.2 µM), usual class: inhibitors. AID 686978, 2013. DT40 Tdp1-/- hTDP1 cells, no CPT, ATP luminescence, 48 h; note: nearly all actives have a fitted effect of over 55% in size
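Seeded 400 DT40-hTDP1 cells/well (vehicle DMSO, no 20 nM CPT); pinned compounds; ≥48 hr at 37 °C; CellTiter-Glo luminescence as viability measure.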
TDP1 cell CPT: growth inhibition of DT40 Tdp1-/-;hTDP1 cells with camptothecin (screen for TDP1 inhibitors); chicken DT40 Tdp1-/-;hTDP1 cells + 20 nM CPT, ATP luminescence, 48 h; AID 686979; Potency, µM (doses to about 46.2 µM), hits mostly inhibitors; actives 12% (n = 420,000); note: nearly all actives have a fitted effect of over 55% in size
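Chicken DT40 Tdp1-/- cells stably complemented with human TDP1 were seeded at 400 cells/well in medium containing 20 nM camptothecin, exposed to pin-transferred compounds, and grown at 37 °C for at least 48 hr. Viability was read as ATP luminescence.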
A number is an active result; n = inactive; u = inconclusive; x = no result given; [ ] = remark or other dose. Calls come from the whole dose curve; as a rule, active = well fitted curve in the direction sought with a large enough effect; inconclusive = small, poorly fitted or top-dose-only effect, or another doubt; inactive = no such curve, though single readings can be large; an effect the other way counts as inactive or inconclusive.

SMILES	Gal4-VP16 FLuc	TDP1 block	RORg inh	DT40 TDP1 no CPT	TDP1 cell CPT
CCC(C)NC(=O)CSc1ccc(S(=O)(=O)N2CCN(Cc3ccccc3)CC2)cn1 (stereo not drawn)	x	n	x	29µM	u
COc1cccc(NC(=O)Cc2nc(-c3ccccc3)sc2-c2ccc(C)cc2)c1	u	n	u	16.4µM	u
COc1cc(N2CCCC2)ccc1C=O	n	n	n	n	n
COC(=O)c1cc(C(=O)Nc2nnc(CC(C)C)s2)cc([N+](=O)[O-])c1	22µM	n	13µM	n	n
Nc1nc(=S)c2[nH]cnc2[nH]1	n	n	n	1.8µM	2.6µM
COC(=O)C(Cc1ccc(O)cc1)NC(=O)CCc1nc2ccccc2s1 (stereo not drawn)	n	x	n	n	n
COc1ccc(C)cc1NC(=O)Nc1nnc(N2CCCCC2)s1	x	n	x	u	u
Cc1c(NC(=O)COC(=O)COc2ccc(Nc3ccccc3)cc2)c(=O)n(-c2ccccc2)n1C	n	n	n	u	n
OC1(c2cccc(F)c2)CCN(Cc2ccncc2)CC1	n	n	n	n	n
COC(=O)c1c(C)nc(C)c(C(=O)OC)c1-c1ccccc1[N+](=O)[O-]	n	n	n	x	x
C=CCNC(=O)CSc1nc2sc3c(c2c(=O)n1CCC)CCC3	n	n	u	15µM	u
COc1ccc(CN(C(=O)c2ccc(OCC(C)C)cc2)C2CCS(=O)(=O)C2)cc1 (stereo not drawn)	x	n	x	u	12µM
CCCCN1CC(Br)C(=O)NC1=O (stereo not drawn)	x	x	x	18.4µM	14.6µM
COc1ccc(Nc2oc(/C=C/c3ccc(OC)c(OC)c3)nc2C#N)cc1	x	n	x	n	n
COc1ccc(/C=C2/CSC/C(=C/c3ccc(OC)c(OC)c3)C2=O)cc1OC	x	x	x	2.91µM	4.11µM
COc1ccc(C(=O)Nc2nc3cc4c(cc3s2)OCO4)c(OC)c1	n	x	n	n	u
CCOC(=O)c1ccc(Nc2c(-c3ccc(OC)cc3)nc3nc[nH]n23)cc1	x	n	x	23.1µM	20.6µM
N#CC1=C(S)N=C(N)C(c2nc(-c3ccccc3)cs2)C12CCCCC2 (stereo not drawn)	u	n	10µM	n	n
OC(c1ccccc1)c1nccc2ccccc12 (stereo not drawn)	n	n	13µM	n	n
c1ccc(C2=NNC(=NCc3ccc4c(c3)OCO4)SC2)cc1	u	n	u	u	n
CCOC(=O)c1cc(CC)sc1NC(=O)c1cc([N+](=O)[O-])ccc1N1CCOCC1	n	n	n	1.3µM	3.7µM
O=C(NCc1ccc(F)cc1)C1CCCN1S(=O)(=O)c1cccc2nsnc12 (stereo not drawn)	n	n	n	n	n
Clc1ccc(CN2CCCCCC2)cc1	n	x	n	n	n
O=C(O)CSCc1cnn(-c2ccccc2)c1-n1cccc1	n	n	n	n	n
COc1ccccc1CCNC(=O)C(=O)NCC1OCCN1S(=O)(=O)c1ccccc1 (stereo not drawn)	n	x	n	n	n
SMILES	Gal4-VP16 FLuc	TDP1 block	RORg inh	DT40 TDP1 no CPT	TDP1 cell CPT
Cc1cccc(C(=O)NCC(=O)N2CCCC2)c1	n	n	n	n	n
O=C1CS/C(=N/N=C/c2ccncc2)N1	n	n	n	n	n
COC(=O)c1c(NC(=O)Cc2coc3cc(C)cc(C)c23)sc2c1CCC2	x	n	x	u	n
Cc1cc(C)nc(-n2nc(C)cc2NC(=O)CNCc2ccccc2)n1	u	n	5.6µM	u	n
Cc1ccccc1C(=O)N1CCC(C(=O)Nc2ccc(S(=O)(=O)N3CCCC3)cc2)CC1	n	n	n	18µM	u
Cc1ccc(C)c(N2N=C(C(=O)NCCN3C(=O)S/C(=C\c4cccnc4)C3=O)CCC2=O)c1	x	n	x	u	n
CCc1nc2ccc(C(=O)N(C)Cc3ccco3)cn2c1N(C)CCCc1ccccc1	x	x	x	16.4µM	16.4µM
COc1cccc(-c2csc(N3CCN(C(=S)Nc4cccc(C)c4)CC3)n2)c1	3.16µM	n	7.08µM	u	n
O=c1c2ccccc2c2ccccc2c(=O)n1Cc1ccco1	n	n	n	n	n
O=C(CCC(=O)NC1CC1)Nc1nnc(C2CCCCC2)s1	n	n	n	n	n
NC(=O)c1nnn(Cc2cc(Cl)c(C(=O)c3ccc(Cl)cc3)c(Cl)c2)c1N	x	x	x	16.4µM	4.61µM
COc1ccc(NC(=O)CN(C)C(=O)Cc2n[nH]c(=O)c3ccccc23)cc1	x	x	x	n	9.2µM
COc1cc(OC)c(NC(=O)CCc2ccccc2)cc1Cl	n	n	n	n	n
COc1cc(S(=O)(=O)NC2CCCCC2)ccc1Cl	n	n	n	n	n
Cc1cc2oc(C(=O)N(Cc3ccco3)Cc3ccccc3Cl)c(C)c2cc1C	x	n	x	15µM	u
O=S(=O)(/N=C(\Sc1ccc(Cl)cc1)c1ccccc1)c1ccccc1	n	n	n	21µM	12µM
CN1CCN(CCC2Oc3cc([N+](=O)[O-])ccc3NC2=O)CC1 (stereo not drawn)	n	n	n	n	n
Cc1ccc(C(=O)Cn2nc(C(=O)O)c3ccccc3c2=O)cc1C	n	n	n	n	n
CCCCCCN1C=CC=C/C1=C/C=C(C#N)C#N	n	n	u	u	u
COc1cc2ccccc2cc1C(=O)N1CCN(c2nc3c(F)cc(F)cc3s2)CC1	x	n	x	8.2µM	21µM
C=CCN1C(c2ccc(OCC)cc2)=CS/C1=C(\C#N)c1nnc2n1CCCCC2	x	n	n[0.365 µM]	29µM	u
COc1cccc(C(=O)NCc2ccc3c(c2)OCO3)c1OC	n	n	n	n	n
Cc1ccccc1N=C1NC(=O)CC(c2ccccc2)S1 (stereo not drawn)	u	n	8.91µM	n	n
COc1ccc(Nc2nc(NCc3ccco3)nc(N/N=C/c3ccccc3F)n2)cc1	n	n	n	16µM	18µM
CSc1ccccc1CNC(=O)C1(C)CCCN1CC(C)C (stereo not drawn)	x	x	x	23µM	26µM
CS(=O)(=O)NN1C(=O)c2ccccc2NC1c1cccc2cccnc12 (stereo not drawn)	n	n	n[10 µM]	n	n
COc1ccc2c(=O)c(-c3nc(C)cs3)coc2c1	2.2µM	n	1.3µM	n	n
Cc1ccc2oc(C(=O)NCC(c3ccco3)N(C)C)c(C)c2c1 (stereo not drawn)	n	n	n	4.1µM	u
CCCN1CCN(c2ncnc3c2nnn3Cc2ccccc2)CC1	n	n	n	21µM	16µM
